How the values were obtained:
Test in all cases: thermal shift delta Tm vs DMSO control; higher = stronger stabilization (binding)
Conditions in all cases: 12.5 µM; protein concentration 2 µM
[1] = tested on: LOC_OS01G57100-cb003
Outline: (§1)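 Heating from 25°C to 95°C at 0.05°C/s, fluorescence was recorded for 19.5 μl wells of 2 μM E. coli-expressed, purified rice kinase domain in 100 mM potassium phosphate pH 7.5, 150 mM NaCl, 10% glycerol and 5 × SYPRO Orange with compound in DMSO. Boltzmann fits gave melting temperatures for this differential scanning fluorimetry assay. The shift reported is the mean of three replicates against the DMSO-only protein.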

[2] = tested on: LOC_OS01G60330-cb001
Outline: as §1

[3] = tested on: LOC_OS01G60700-cb002
Outline: as §1

[4] = tested on: LOC_OS01G63280-cb003
Outline: as §1

[5] = tested on: LOC_OS01G67340-cb003
Outline: as §1

[6] = tested on: LOC_OS01G70970-cb002
Outline: as §1

[7] = tested on: LOC_OS02G07810-cb001
Outline: as §1

[8] = tested on: LOC_OS02G08530-cb003
Outline: as §1

[9] = tested on: LOC_OS02G14120-cb001
Outline: as §1

[10] = tested on: LOC_OS02G17970-cb001
Outline: as §1
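Further: purified Escherichia coli-expressed rice kinase domain construct.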

SMILES	thermal shift delta Tm [1] [°C]	thermal shift delta Tm [2] [°C]	thermal shift delta Tm [3] [°C]	thermal shift delta Tm [4] [°C]	thermal shift delta Tm [5] [°C]	thermal shift delta Tm [6] [°C]	thermal shift delta Tm [7] [°C]	thermal shift delta Tm [8] [°C]	thermal shift delta Tm [9] [°C]	thermal shift delta Tm [10] [°C]
CS(=O)(=O)c1ccc(-c2cnc(N)c(C(=O)Nc3ccccc3)n2)cc1	0.59	1.29	0.17	0.26	0.52	1.04	0.54	0.71	-0.32	-0.36
CCn1nc(C2CCN(C(=O)CCO)CC2)nc1-c1cnc(N)c(-c2nnc(C(C)(C)C)o2)n1	0.59	0.91	1.19	1.82	1.55	1.96	1.55	2.73	5.17	1.34
NC[C@@](O)(c1ccc(Cl)cc1)c1ccc(-c2cn[nH]c2)cc1	2.29	1.43	1.37	0.56	0.77	0.29	0.52	0.75	1.05	0.63
CN(C)C/C=C/C(=O)Nc1ccc(C(=O)Nc2cccc(Nc3ncc(Cl)c(-c4c[nH]c5ccccc45)n3)c2)cc1	4.58	12.2	2.21	1.68	4.17	11.9	1.36	5.36	10.1	1.88
COc1cc2nccc(Oc3ccc(NC(=O)C4(C(=O)Nc5ccc(F)cc5)CC4)cc3)c2cc1OC [Cabozantinib malate (XL184)]	1.34	0.89	1.35	0.47	0.53	0.57	1.09	1.12	0.46	0.98
COc1cccc2cc(-c3nc([C@H]4CC[C@H](C(=O)O)CC4)n4ncnc(N)c34)[nH]c12	2.68	0.91	0.9	1.4	1.05	0.4	1.58	1.17	0.19	0.71
Cc1cc(Nc2cc(Cl)nc(Oc3ccc([N+](=O)[O-])cc3)n2)n[nH]1 [Autophinib]	1.52	0.66	-0.44	0.94	0.51	1.07	-0.12	0.84	0.42	0.46
Cc1csc(-c2nnc(Nc3ccc(Oc4ncccc4-c4ccnc(N)n4)cc3)c3ccccc23)c1	2.43	-0.58	0.56	14	0.96	0.74	1.36	4.38	3.75	1.17
C[C@H](Nc1ncnc2[nH]cnc12)c1cc2ccc(F)cc2nc1-c1ccccn1	2.29	1.36	2.33	0.52	0.95	0.17	0.74	0.28	0.28	0.95
NC(=O)c1cnc(N[C@@H]2CCCC[C@@H]2N)nc1Nc1cccc(-n2nccn2)c1	2.55	0.94	1.04	0.28	0.99	2.19	-0.28	4.36	2.99	1.5
O=C1NCCc2[nH]c(-c3ccncc3)cc21	1.88	1.38	0.92	0.5	1.42	0.32	0.78	2.64	1.75	0.79
COc1cc(N2CCC(N(C)C)CC2)ccc1Nc1ncc(Cl)c(Nc2ccccc2P(C)(C)=O)n1	4.55	0.43	0.89	0.32	1.45	4.81	0.65	5.8	10.2	0.5
CNC(=O)c1cc(Oc2ccc3nc(N[C@@H]4CCCC[C@H]4O)sc3c2)ccn1	1.55	0.59	1.46	0.76	1.16	0.25	0.97	0.76	-0.02	0.53
CC(C)[C@H](CO)Nc1nc(Nc2cccc(Cl)c2)c2ncn(C(C)C)c2n1 [Purvalanol A]	2.77	5.05	0.1	0.46	3.08	3.68	0.09	4.08	1.7	0.39
Cc1nc(-c2cn3c(n2)-c2ccc(-c4cnn(C(C)(C)C(N)=O)c4)cc2OCC3)n(C(C)C)n1 [Taselisib (GDC 0032)]	0.43	0.33	0.46	0.16	0.07	0.23	0.07	0.84	0.27	0.09
COC(=O)N[C@@H](C)CNc1nccc(-c2cn(C(C)C)nc2-c2cc(Cl)cc(NS(C)(=O)=O)c2F)n1 [Encorafenib (LGX818)]	1.3	0.6	1.13	16.6	0.27	0.24	0.09	0.83	1.23	0.55
CN(C)Cc1cccc(N/C(=C2\C(=O)Nc3cc(C(N)=O)ccc32)c2ccccc2)c1	0.28	1.3	0.57	0.43	0.19	0.87	0.75	1.55	1.2	0.67

SMILES	thermal shift delta Tm [1] [°C]	thermal shift delta Tm [2] [°C]	thermal shift delta Tm [3] [°C]	thermal shift delta Tm [4] [°C]	thermal shift delta Tm [5] [°C]	thermal shift delta Tm [6] [°C]	thermal shift delta Tm [7] [°C]	thermal shift delta Tm [8] [°C]	thermal shift delta Tm [9] [°C]	thermal shift delta Tm [10] [°C]
NCC(=O)Nc1ccc(-n2nc(C(F)(F)F)cc2-c2ccc3c(ccc4ccccc43)c2)cc1	0.88	4.36	0.02	3.67	-0.53	0.2	0.25	0.42	1.29	-0.34
O=c1nc(N2CCOCC2)oc2c(-c3cccc4c3sc3ccccc34)cccc12	1.63	-0.13	-0.9	-1.32	-1.09	-0.38	-1.31	0.23	0.11	-0.76
CC(C)NC(=O)C1CCC(n2c(NC(=O)c3ccc(F)cc3)nc3ccc(CN4CCC(C(C)(C)O)CC4)cc32)CC1 (stereo not given) [Belizatinib (TSR-011)]	0.68	1.95	0.11	0.25	2.85	6.79	-0.66	5.19	4.13	-0.03
CN(C)Cc1cccc(N=C(c2ccccc2)c2c(O)[nH]c3cc(C(=O)N(C)C)ccc23)c1	0.86	0.56	0.46	0.74	0.8	0.24	1.05	0.71	1.17	1.25
CN1CCN(Cc2ccc(-c3cnc4[nH]cc(-c5ccc6[nH]ccc6c5)c4c3)cc2)CC1	2.72	5.96	2.47	7.33	7.26	10.2	1.34	5.47	10.8	0.97
C1=N/C2=N/c3ccc(OCCN4CCCC4)c(c3)COC/C=C/COCc3cccc(c3)C(=C1)N2 [Pacritinib (SB1518)]	1.85	6.01	0.7	2.88	1.79	2.62	0.11	4.85	11.4	0.42
COc1cc2ncnc(Nc3ccc(O)c(Br)c3)c2cc1OC	0.74	0.32	1.72	0.92	0.7	0.81	0.81	1.8	7.45	1.06
Cc1[nH]c(/C=C2\C(=O)Nc3ccccc32)c(C)c1CCC(=O)O [Orantinib (TSU-68, SU6668)]	2.5	12.6	0.82	0.57	1.81	4.33	1.32	4.91	7.18	0.78
Cn1cnc2c(F)c(Nc3ccc(Br)cc3Cl)c(C(=O)NOCCO)cc21 [Selumetinib (AZD6244)]	0.72	0.77	1.13	-0.08	-0.85	0.48	0.62	0.39	0.1	0.19
Cc1ccc2nc(NCCN)c3ncc(C)n3c2c1	0.95	0.28	0.64	0.27	0.55	0.33	0.4	0.92	0.86	0.51
c1cncc(CN2CCC(n3ncc4c(N5CCOCC5)nc(-c5ccc6[nH]ccc6c5)nc43)CC2)c1	2.55	0.61	0.71	0.09	-0.04	0.4	0.62	0.57	0.15	0.27
C[C@@H](N)[C@H]1CC[C@H](C(=O)Nc2ccncc2)CC1	0.49	1.12	1.12	0.48	0.04	0.52	0.9	0.85	0.71	0.32
Cn1c2ccccc2c2c3c(c4c5ccccc5n(CCC#N)c4c21)CNC3=O	2.09	2.57	-1.36	1.14	4.81	3.29	2.07	5.99	9.45	3.31
Cc1nc(N)sc1-c1ccnc(Nc2ccc(N3CCOCC3)cc2)n1	1.88	3.15	0.88	0.17	-0.01	1.58	0.79	2.22	8.9	-0.16
CCOc1cc(N2CCC(O)CC2)ccc1Nc1ncc2c(n1)N(C)c1ccccc1C(=O)N2C	1.56	0.82	1.24	-0.13	-0.04	0.52	0.39	0.9	-0.64	0.7
CC(C)CC(NC(=O)C(Cc1ccccc1)NC(=O)C(CCC(N)=O)NC(=O)C(Cc1ccc(O)cc1)NC(=O)C(C)NC(=O)CNC(=O)C(CCCCN)NC(=O)C(Cc1c[nH]c2ccccc12)NC(=O)C(NC(=O)C(Cc1c[nH]c2ccccc12)NC(=O)C(CCCCN)NC(=O)CNC(=O)C(CC(N)=O)NC(=O)C(CCC(=O)O)NC(=O)C(Cc1c[nH]c2ccccc12)NC(=O)C(NC(=O)C(Cc1c[nH]c2ccccc12)NC(=O)C(CO)NC(=O)CNC(=O)C1CCCN1C(=O)C(Cc1c[nH]c2ccccc12)NC(=O)C(CCC(N)=O)NC(=O)C(Cc1ccccc1)NC(=O)CNC(=O)C(N)Cc1c[nH]cn1)C(C)O)C(C)O)C(=O)NC(CCCCN)C(=O)NCC(=O)NCC(=O)NCC(=O)NCC(=O)NC(CO)C(=O)NC(CCCNC(=N)N)C(=O)NC(CCCNC(=N)N)C(=O)NC(CCCNC(=N)N)C(=O)NC(CCCNC(=N)N)C(=O)NC(CCCNC(=N)N)C(=O)NC(CCCNC(=N)N)C(=O)NC(CCCNC(=N)N)C(=O)NC(CCCNC(=N)N)C(=O)NC(CCCNC(=N)N)C(=O)O (stereo not given)	0.58	0.74	0.22	0.38	1.17	0.55	0.74	0.87	1.8	-0.53

Reference: the supplement of paper PMC9694430
